Assay results as given in PMC5540273 (PLoS ONE, 2017).

What was measured:
Conditions in all cases: concentration: 1 μM, replicates: in singlicate; n = 1
MST1R = test system: MST1R
MST1 = test system: T1, MST1
T1 construct: gene STK4

MST2 = test system: T2, MST2
T2 construct: gene STK3

MST3 = test system: T3, MST3
T3 construct: gene STK24

MST4 = test system: MST4
MTOR = test system: MTOR
MUSK = test system: MUSK
MYLK2 = test system: MYLK2
MYLK4 = test system: MYLK4
MYLK = test system: MYLK
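Also: KINOMEscan kinase panel screen.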

Row | SMILES | %Inh (MST1R) [%] | %Inh (MST1) [%] | %Inh (MST2) [%] | %Inh (MST3) [%] | %Inh (MST4) [%] | %Inh (MTOR) [%] | %Inh (MUSK) [%] | %Inh (MYLK2) [%] | %Inh (MYLK4) [%] | %Inh (MYLK) [%]
1 | Cc1cccc2c(-c3ccncn3)c(-c3ccc(F)cc3)nn12 [GW515532] | 26 | 7 | 0 | 15 | 0 | 9 | 12 | 0 | 0 | 0
2 | Cc1ccc(NC(=O)c2ccc(Cl)cc2)cc1-c1ccc(C(=O)Nc2ccncc2)cc1 [GSK1398467] | 28 | 9 | 0 | 4 | 0 | 0 | 2 | 0 | 0 | 2
3 | COc1ccc(Nc2nccc(N3CCC(NC(=O)C(C)c4ccc(Cl)cc4)C3)n2)cc1 (stereo not shown) [GSK1379735] | 39 | 44 | 26 | 0 | 3 | 26 | 24 | 3 | 2 | 11
4 | Cn1cnc2c(N)ncnc21 [SKF-97623] | 0 | 0 | 24 | 0 | 0 | 4 | 0 | 0 | 0 | 0
5 | CN1c2ccc(-c3ccc(C(N)=O)cc3)cc2-c2[nH]ncc2S1(=O)=O | 0 | 0 | 0 | 0 | 2 | 14 | 0 | 0 | 0 | 73
6 | CNC(=O)c1ccc(C)c(-n2c(C)cc(OCc3ccc(F)cc3F)c(Br)c2=O)c1 | 0 | 0 | 0 | 0 | 0 | 33 | 6 | 9 | 3 | 0
7 | Cc1ccc(-c2nc(Nc3ccncc3)c3ccccc3n2)s1 [GSK189015] | 37 | 6 | 21 | 11 | 5 | 10 | 17 | 26 | 7 | 19
8 | Fc1ccc(-c2nc[nH]c2-c2ccncc2)cc1 [SB-217360] | 0 | 13 | 0 | 0 | 0 | 4 | 0 | 0 | 0 | 3
9 | Cc1cnc(N)c(/C=C/c2cncc(C(=O)NCCc3ccc(Cl)cc3Cl)c2)c1.Cl [GSK190937] | 29 | 0 | 0 | 5 | 0 | 6 | 0 | 0 | 62 | 20
10 | CCn1c(-c2ccccc2)nc2cnccc21 [SB-733416] | 11 | 27 | 6 | 0 | 0 | 31 | 16 | 0 | 2 | 0
11 | COC(=O)C(Cc1ccccc1)NC(=O)NC1CCN(c2ccnc(Nc3ccc(F)cc3)n2)C1 (stereo not shown) [GSK1379714] | 39 | 5 | 0 | 3 | 0 | 33 | 8 | 0 | 13 | 11
12 | CS(=O)(=O)CCNCc1nc(-c2ccc3ncnc(Nc4ccc5c(cnn5Cc5ccccc5)c4)c3c2)cs1.Cl.Cl [GW569716] | 10 | 3 | 0 | 0 | 0 | 17 | 0 | 0 | 10 | 0
13 | Cn1cncc1-c1cc2c(Nc3ccc(OCc4ccccc4)cc3)ncnc2cn1 [GW281179] | 49 | 0 | 0 | 0 | 0 | 3 | 12 | 10 | 0 | 9
14 | CC(C)c1cc(-c2ccc3c(N)n[nH]c3c2)nc(N)n1 [GSK2250882] | 3 | 0 | 0 | 8 | 0 | 11 | 0 | 23 | 39 | 26
15 | COc1cccc(NC(=O)Nc2ccc(C)c(-c3ccc(C(=O)Nc4ccncc4)cc3)c2)c1 [GSK1398474] | 57 | 18 | 0 | 10 | 0 | 0 | 1 | 4 | 3 | 31
16 | CNc1nc(-c2ccc3c(N)n[nH]c3c2)cc(N2C[C@@H](C(=O)Nc3ccccc3)CC[C@H]2C)n1 [GSK2298859] | 26 | 0 | 0 | 0 | 4 | 3 | 0 | 9 | 0 | 11
17 | CCCCc1nn2ncccc2c1-c1ccnc(NC2CC2)n1 [GW684374] | 38 | 0 | 15 | 0 | 0 | 5 | 19 | 0 | 52 | 0

Row | SMILES | %Inh (MST1R) [%] | %Inh (MST1) [%] | %Inh (MST2) [%] | %Inh (MST3) [%] | %Inh (MST4) [%] | %Inh (MTOR) [%] | %Inh (MUSK) [%] | %Inh (MYLK2) [%] | %Inh (MYLK4) [%] | %Inh (MYLK) [%]
18 | Cc1ccccc1-c1cc(-c2c[nH]nc2-c2ccccn2)ccn1 [GW680061] | 12 | 0 | 0 | 0 | 10 | 30 | 10 | 0 | 0 | 1
19 | CCc1ccc(-c2ccc3c(c2)-c2n[nH]cc2S(=O)(=O)N3C)cc1 | 0 | 8 | 0 | 0 | 0 | 0 | 0 | 0 | 0 | 0
20 | COc1cccc(CNC(=O)NC2CCN(c3ccnc(Nc4ccc(F)cc4)n3)C2)c1 (stereo not shown) [GSK1379723] | 44 | 11 | 0 | 0 | 0 | 15 | 7 | 0 | 0 | 0
21 | COc1cccc(C2=C(Nc3cc(Cl)c(O)c(Cl)c3)C(=O)NC2=O)c1 [SB-390767] | 13 | 100 | 29 | 0 | 0 | 44 | 5 | 10 | 9 | 0
22 | COc1ccc(CSc2nnc(-c3ccc4ncsc4c3)o2)cc1C(F)(F)F | 0 | 0 | 0 | 0 | 0 | 8 | 1 | 16 | 1 | 0
23 | Nc1nccc(-c2c(-c3ccc(F)cc3)ncn2C2CCN(Cc3ccccc3)CC2)n1 [SB-219980] | 0 | 17 | 8 | 0 | 0 | 23 | 0 | 0 | 0 | 0
24 | CC(=O)c1c(C)c2cnc(Nc3ccc(N4CCNCC4)cn3)nc2n(C2CCCC2)c1=O | 6 | 0 | 0 | 5 | 0 | 55 | 8 | 6 | 0 | 9
25 | COc1ccc(CSc2nnc(-c3ccc4c(c3)CCO4)o2)cc1 | 13 | 0 | 0 | 0 | 0 | 0 | 0 | 0 | 3 | 0
26 | COc1nccc(-c2c(-c3ccc(F)cc3)ncn2CCCN2CCOCC2)n1 [SB-282852] | 0 | 0 | 22 | 0 | 0 | 0 | 0 | 56 | 0 | 18
27 | O=c1cc(N2CCOCC2)nc2n(Cc3cccc(Cl)c3Cl)c3ccccc3n12 [GSK2299009] | 44 | 39 | 9 | 6 | 0 | 19 | 39 | 17 | 13 | 31
28 | CNCc1ccc2nc(NC(=O)c3ccc(C(C)(C)C)cc3)cn2c1 | 18 | 16 | 25 | 7 | 24 | 2 | 0 | 7 | 1 | 24
29 | CNc1nc(-c2ccc3c(N)n[nH]c3c2)cc(N2C[C@@H](C(=O)NC3CCCCC3)OC[C@H]2C)n1 [GSK2375584] | 30 | 0 | 0 | 18 | 0 | 0 | 16 | 0 | 0 | 18
30 | NS(=O)(=O)c1cccc(N/C=C2\C(=O)Nc3ccc(S(=O)(=O)Cc4c(Cl)cccc4Cl)cc32)c1 [GSK398099] | 17 | 0 | 1 | 0 | 0 | 11 | 7 | 0 | 1 | 18
31 | O=C(Nc1n[nH]c2nc(-c3cccs3)c(Br)cc12)C1CC1 [SB-735297] | 0 | 3 | 4 | 0 | 5 | 0 | 0 | 99.4 | 29 | 29
32 | O=C1NC(=O)C(c2ccc(Cl)cc2)=C1Nc1ccc(O)cc1 [SB-340867] | 0 | 0 | 0 | 0 | 0 | 0 | 0 | 0 | 3 | 11
33 | COC(=O)c1cccc(NC(=O)NC2CCN(c3ccnc(Nc4ccc(OC)cc4)n3)C2)c1 (stereo not shown) [GSK1379746] | 42 | 0 | 10 | 0 | 0 | 19 | 0 | 4 | 0 | 0
34 | Cc1ccc(NC(=O)Nc2ccc(Cl)c(C(F)(F)F)c2)cc1-c1ccc(C(=O)Nc2ccncc2)cc1 [GSK1398470] | 38 | 9 | 0 | 13 | 0 | 16 | 10 | 0 | 2 | 24
